# Test results published in PubChem BioAssay (Tox21).
# Inconclusive results are not listed. Unmarked numbers belong to inactive results. The source made the active and inactive calls. Calls come from the whole dose curve; as a rule, active = well fitted cell-killing curve with a large enough effect in the repeat runs; inconclusive = weak or mixed curves, or effect the other way; inactive = flat fitted curve, though single readings scatter.
# Assay: qHTS assay to identify small molecule agonists of the TGF-beta/Smad signaling pathway - cell viability counter screen (AID 1346829); note: nearly all actives have a fitted effect of over 45% in size; for activity change, negative = cytotoxicity: top concentration of the series differs between compounds
# Conditions: SBE-bla HEK293T viability, CellTiter-Glo luminescence, 5 h; series mostly up to 76.8 µM; activity change, negative = cytotoxicity: at the top concentration
# Outline: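 After overnight seating at 37 C and 5% CO2, reporter cells got compounds for 5 hr and FRET substrate for 2 hr; cell viability then came from CellTiter-Glo luminescence.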
# % is set by controls: 0 for no effect and ±100 for the full control effect; potency is the fitted concentration of half-maximal effect.
Structure (SMILES),Potency,"activity change, negative = cytotoxicity"
CC(C)(C)CC(C)(C)c1ccc(O)c(Cc2ccc(Cl)cc2Cl)c1,19 µM (active),
Nc1nc2ccccc2n1Cc1ccc(F)cc1,,-15.4% [at 35.3 µM]
CCCCC(CC)COC(=O)c1ccccc1C(=O)O (configuration not stated),,14.3%
C[C@@H]1C[C@H]2[C@@H]3CCC4=CC(=O)C=C[C@]4(C)[C@@]3(Cl)[C@@H](O)C[C@]2(C)[C@@]1(OC(=O)c1ccco1)C(=O)CCl,,-18.5% [at 35.3 µM]
O=[N+]([O-])c1cc([N+](=O)[O-])c2ccc(S(=O)(=O)O)cc2c1O,,-22.1%
C[C@H](CCC(=O)O)[C@H]1CC[C@H]2[C@@H]3CC[C@@H]4C[C@H](O)CC[C@]4(C)[C@H]3CC[C@]12C,inactive,
CCOc1ccc2nc3cc(N)ccc3c(N)c2c1,,1.78% [at 35.3 µM]
O=C(Oc1ccccc1)c1ccccc1C(=O)Oc1ccccc1,,-6.04%
Cc1ccc(O)c(C(C)(C)C)c1,inactive,
C/C=C1/C(=O)C[C@H]2[C@@H]3CCC4=CC(=O)CC[C@]4(C)[C@H]3CC[C@]12C,,-0.227%
CC1=NC(C)OC1C (configuration not stated),,1.06%
C[n+]1cc2c3c(ccc2c2ccc4cc5c(cc4c21)OCO5)OCO3,6.57 µM (active),
CN(C)c1ccc(C2(c3ccc(N(C)C)cc3)OC(=O)c3cc(N(C)C)ccc32)cc1,,5.16%
CCCC(C)c1ccccc1O (configuration not stated),,1.28%
CCOC(=O)c1nc(C(Cl)(Cl)Cl)n(-c2ccc(Cl)cc2Cl)n1,,-3.73%
CC(C)(C)C1CCC(CC2=C(O)c3ccccc3C(=O)C2=O)CC1 (configuration not stated),,-6.22% [at 35.3 µM]
NC(=O)CC[C@@H]1NC(=O)[C@H](Cc2ccccc2)NC(=O)[C@H](Cc2ccc(O)cc2)NC(=O)CCSSC[C@@H](C(=O)N2CCC[C@H]2C(=O)N[C@@H](CCCN=C(N)N)C(=O)NCC(N)=O)NC(=O)[C@H](CC(N)=O)NC1=O,,0.229% [at 35.3 µM]
